Hit rate of the full screen: of about 5,500 compounds, about 2,000 (36%) were called active. Not shown: some 18% with an inconclusive outcome. Cut-off read from the data, not from the text of the source: active = normalized growth mostly below about 0.91 (no sharp cut-off); inconclusive = no clear call, values can overlap the other calls; inactive = mostly above about 0.92. The list shows a part of the results.
Experiment: chemical genetic growth profiling, strain panel (AID 1159580);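 note: tested at 20 µM; growth read once vehicle control cultures reached saturation at 30 °C; 1 = growth at the plate median or of vehicle wells; lower values mean less growth of the strain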
Conditions: growth OD
[1] = S. cerevisiae deletion strains, locus YDL101C, strain DUN1, active compounds read low
[2] = S. cerevisiae deletion strains, locus YHR030C, strain SLT2, active compounds read low

Measured: normalized growth

COc1ccccc1N=C1SCC(=O)N1Cc1ccco1
inactive: S. cerevisiae deletion strains, locus YAL013W, strain DEP1, active compounds read low 0.993 | S. cerevisiae deletion strains, locus YBR229C, strain ROT2, active compounds read low 0.99 | [1] 0.983 | S. cerevisiae deletion strains, locus YDR150W, strain NUM1, active compounds read low 0.9 | S. cerevisiae deletion strains, locus YEL061C, strain CIN8, active compounds read low 0.989 | S. cerevisiae deletion strains, locus YGR078C, strain PAC10, active compounds read low 0.981 | S. cerevisiae deletion strains, locus YGR229C, strain SMI1, active compounds read low 1 | [2] 0.956 | S. cerevisiae deletion strains, locus YHR087W, strain rtc3, active compounds read low 0.989 | S. cerevisiae deletion strains, locus YJR043C, strain POL32, active compounds read low 0.977 | S. cerevisiae deletion strains, locus YJR075W, strain HOC1, active compounds read low 0.978 | S. cerevisiae deletion strains, locus YKL190W, strain CNB1, active compounds read low 0.997 | S. cerevisiae deletion strains, locus YLR039C, strain RIC1, active compounds read low 0.989 | S. cerevisiae deletion strains, locus YLR058C, strain SHM2 (second series), active compounds read low 0.99 | S. cerevisiae deletion strains, locus YLR085C, strain ARP6, active compounds read low 0.968 | S. cerevisiae deletion strains, locus YLR262C, strain YPT6, active compounds read low 0.998 | S. cerevisiae deletion strains, locus YML094W, strain GIM5, active compounds read low 0.972 | S. cerevisiae deletion strains, locus YMR219W, strain ESC1, active compounds read low 0.989 | S. cerevisiae deletion strains, locus YMR263W, strain SAP30, active compounds read low 0.987 | S. cerevisiae deletion strains, locus YNL153C, strain GIM3, active compounds read low 0.987 | S. cerevisiae deletion strains, locus YNL298W, strain CLA4 (second series), active compounds read low 0.997 | S. cerevisiae deletion strains, locus YNL322C, strain KRE1, active compounds read low 0.985 | S. cerevisiae deletion strains, locus YNR030W, strain Alg12, active compounds read low 0.998 | S. cerevisiae deletion strains, locus YOL006C, strain TOP1, active compounds read low 0.951 | S. cerevisiae deletion strains, locus YPL055C, strain LGE1, active compounds read low 0.969 | S. cerevisiae deletion strains, locus YPL241C, strain CIN2, active compounds read low 1.01 | S. cerevisiae deletion strains, locus YPR135W, strain CTF4, active compounds read low 0.939 | S. cerevisiae strains, strain wild type, active compounds read low 1

O=C1CSC(=Nc2cc(Cl)cc(Cl)c2)N1Cc1cccnc1
inactive: S. cerevisiae deletion strains, locus YAR019C, strain CDC15, active compounds read low 0.997 | S. cerevisiae deletion strains, locus YBL105C, strain PKC1, active compounds read low 0.989 | S. cerevisiae deletion strains, locus YBR135W, strain CKS1, active compounds read low 0.995 | S. cerevisiae deletion strains, locus YBR136W, strain MEC1, active compounds read low 0.986 | S. cerevisiae deletion strains, locus YBR160W, strain CDC28, active compounds read low 0.992 | S. cerevisiae deletion strains, locus YDL017W, strain CDC7, active compounds read low 0.991 | S. cerevisiae deletion strains, locus YDL028C, strain MPS1, active compounds read low 0.994 | [1] 0.988 | S. cerevisiae deletion strains, locus YDL108W, strain KIN28, active compounds read low 0.97 | S. cerevisiae deletion strains, locus YDL132W, strain cdc53, active compounds read low 0.997 | S. cerevisiae deletion strains, locus YDL214C, strain PRR2, active compounds read low 0.924 | S. cerevisiae deletion strains, locus YDR052C, strain DBF4, active compounds read low 0.995 | S. cerevisiae deletion strains, locus YDR054C, strain cdc34, active compounds read low 0.983 | S. cerevisiae deletion strains, locus YDR226W, strain ADK1, active compounds read low 0.996 | S. cerevisiae deletion strains, locus YDR477W, strain SNF1, active compounds read low 0.947 | S. cerevisiae deletion strains, locus YER123W, strain YCK3, active compounds read low 0.887 | S. cerevisiae deletion strains, locus YER133W, strain GLC7, active compounds read low 0.927 | S. cerevisiae deletion strains, locus YFL009W, strain cdc4, active compounds read low 0.986 | S. cerevisiae deletion strains, locus YFL029C, strain CAK1, active compounds read low 0.994 | S. cerevisiae deletion strains, locus YFR003C, strain YPI1, active compounds read low 0.991 | S. cerevisiae deletion strains, locus YFR019W, strain FAB1, active compounds read low 0.944 | S. cerevisiae deletion strains, locus YFR028C, strain CDC14, active compounds read low 0.994 | S. cerevisiae deletion strains, locus YGR040W, strain KSS1, active compounds read low 0.937 | S. cerevisiae deletion strains, locus YGR052W, strain FMP48, active compounds read low 1.03 | S. cerevisiae deletion strains, locus YGR092W, strain DBF2, active compounds read low 0.947 | [2] 1.14 | S. cerevisiae deletion strains, locus YHR079C, strain IRE1, active compounds read low 1.05 | S. cerevisiae deletion strains, locus YHR082C, strain KSP1, active compounds read low 1.01 | S. cerevisiae deletion strains, locus YHR205W, strain SCH9, active compounds read low 0.958 | S. cerevisiae deletion strains, locus YIL147C, strain SLN1, active compounds read low 0.986 | S. cerevisiae deletion strains, locus YJL095W, strain BCK1, active compounds read low 1.03 | S. cerevisiae deletion strains, locus YJL128C, strain PBS2, active compounds read low 0.974 | S. cerevisiae deletion strains, locus YJL157C, strain FAR1, active compounds read low 0.931 | S. cerevisiae deletion strains, locus YJR016C, strain ILV3, active compounds read low 0.996 | S. cerevisiae deletion strains, locus YJR066W, strain TOR1 (second series), active compounds read low 0.912 | S. cerevisiae deletion strains, locus YJR066W, strain TOR1, active compounds read low 1.02 | S. cerevisiae deletion strains, locus YKL048C, strain ELM1, active compounds read low 0.974 | S. cerevisiae deletion strains, locus YKL067W, strain YNK1, active compounds read low 0.948 | S. cerevisiae deletion strains, locus YKL101W, strain HSL1, active compounds read low 0.958 | S. cerevisiae deletion strains, locus YKL193C, strain SDS22, active compounds read low 0.999 | S. cerevisiae deletion strains, locus YKL203C, strain TOR2, active compounds read low 1.02 | S. cerevisiae deletion strains, locus YLR113W, strain HOG1, active compounds read low 0.968 | S. cerevisiae deletion strains, locus YLR133W, strain CKI1, active compounds read low 0.955 | S. cerevisiae deletion strains, locus YLR403W, strain SFP1, active compounds read low 0.957 | S. cerevisiae deletion strains, locus YML070W, strain DAK1, active compounds read low 0.918 | S. cerevisiae deletion strains, locus YMR001C, strain CDC5, active compounds read low 0.996 | S. cerevisiae deletion strains, locus YMR205C, strain PFK2 (second series), active compounds read low 0.938 | S. cerevisiae deletion strains, locus YMR277W, strain FCP1, active compounds read low 0.996 | S. cerevisiae deletion strains, locus YNL006W, strain LST8, active compounds read low 0.994 | S. cerevisiae deletion strains, locus YNL020C, strain ARK1, active compounds read low 0.945 | S. cerevisiae deletion strains, locus YNL161W, strain CBK1, active compounds read low 0.996 | S. cerevisiae deletion strains, locus YNL183C, strain NPR1, active compounds read low 1.03 | S. cerevisiae deletion strains, locus YNL207W, strain RIO2, active compounds read low 0.993 | S. cerevisiae deletion strains, locus YNL222W, strain SSU72, active compounds read low 1 | S. cerevisiae deletion strains, locus YNL307C, strain MCK1 (second series), active compounds read low 0.952 | S. cerevisiae deletion strains, locus YOL078W, strain AVO1, active compounds read low 0.998 | S. cerevisiae deletion strains, locus YOL136C, strain PFK27, active compounds read low 0.927 | S. cerevisiae deletion strains, locus YOR061W, strain CKA2, active compounds read low 0.927 | S. cerevisiae deletion strains, locus YOR119C, strain RIO1, active compounds read low 0.981 | S. cerevisiae deletion strains, locus YOR231W, strain MKK1, active compounds read low 1.02 | S. cerevisiae deletion strains, locus YOR329C, strain SCD5, active compounds read low 0.994 | S. cerevisiae deletion strains, locus YPL031C, strain PHO85, active compounds read low 0.949 | S. cerevisiae deletion strains, locus YPL153C, strain RAD53, active compounds read low 0.923 | S. cerevisiae deletion strains, locus YPL204W, strain HRR25, active compounds read low 0.944 | S. cerevisiae deletion strains, locus YPL209C, strain IPL1, active compounds read low 0.991 | S. cerevisiae deletion strains, locus YPL256C, strain CLN2, active compounds read low 1.04 | S. cerevisiae deletion strains, locus YPR025C, strain CCL1, active compounds read low 0.992 | S. cerevisiae deletion strains, locus YPR106W, strain ISR1, active compounds read low 0.998 | S. cerevisiae deletion strains, locus YPR111W, strain DBF20, active compounds read low 0.99 | S. cerevisiae deletion strains, strain NNK1, active compounds read low 0.991 | S. cerevisiae deletion strains, strain TSCII, active compounds read low 0.997
